High-throughput results: PubChem, Broad Institute
aSyn 5UTR act – Activators working through SNCA 5'UTR binding (MLPCN). alpha-synuclein 5'UTR reporter, activators screen. activity score, % (tested at 7.5 µM), hits read low. 7.1% of 300,000 active. AID 1814; in the data active = activity score below about -60%
Hits are given with their value; i = inactive. Not all results are given here.

SMILES	aSyn 5UTR act
COC(=O)CSc1nc2cc(OC)ccc2cc1C#N	-133
CC(C)N1CN=C(Nc2nc3ccccc3o2)NC1	-70
COC1=C(Nc2ccc(O)cc2)C(=O)c2ccccc2C1=O	-109.5
Cc1ccc(N2CN=C3SCC(=O)N3C2)cc1C	-121
CCCn1cnc2cc(NCc3ccccn3)ccc21	-71.1
Fc1ccc(CSc2ccc(-c3cccs3)nn2)cc1	-121
Cc1cc(C)c(OCC(=O)Nc2cccc(O)c2)cc1C	-114
COc1ccc(C(=O)COc2ccccc2C#N)cc1	-127
NC(=O)c1ccccc1N/C=C/C(=O)c1ccco1	-96.6
O=C(Nc1ccc(F)cc1)Nc1ccccc1F	-180
CCc1cc2c(Sc3nc4ccccc4s3)ncnc2s1	i
COCCC1CCCCN1C(=O)c1ccc2nc(Cc3ccccc3F)oc2c1 (centres undefined)	-131.1
COC(=O)CSc1nc(-c2cccs2)ccc1C#N	-305
COC(=O)Nc1nc(C)c(C(=O)c2ccccc2)s1	-105
C#CCOCCOCCOCCNc1nc(N2CCN(C(=O)CCCCCCCCCCNC(=O)Cn3cc(C[C@@H](C)O)nn3)CC2)nc(N2CCN(C(=O)CCCCCCCCCCNC(=O)[C@H](CCCN=C(N)N)n3cc(C[C@@H](C)CC)nn3)CC2)n1	-85
Cc1cc(/C=C2\NC(=S)N(C)C2=O)ccc1N1CCCC1	-205.7
CCCNC(=O)c1ccc2c(=O)c(O)c(-c3ccc(F)cc3)[nH]c2c1	i
COc1ccc2c(CC(=O)N3CCc4ccccc43)coc2c1	-105
CCOC(=O)Cc1cc(-c2ccc(O)cc2)nc2ccc3ccccc3c12	-80
C/C(=N\NC(=O)C1CCCN(S(=O)(=O)c2ccccc2)C1)c1ccccn1 (centres undefined)	i
O=C(NCc1ccc2c(c1)OCO2)c1ccccc1Cl	-100
COCCn1c(C)cc(C(=O)COC(=O)c2cc3c(s2)CCC3)c1C	-78
O=C(Nc1ccc(Cl)cc1)c1ccc2snnc2c1	-149
O=C(COc1ccc2c(c1)OCO2)Nc1ccccc1F	-98
COCc1cc(=O)oc2cc(NC(=O)c3ccc(C(C)(C)C)cc3)ccc12	-110.2
SMILES	aSyn 5UTR act
C=CCc1cccc(C=Nc2cc(Br)ccc2O)c1O	-110.1
C=CCn1cccc(C(=O)Nc2ccc(OC)c(Cl)c2)c1=O	-84
CC(=O)N1CC(=O)N=C1SCC(=O)Nc1nc(C)c(-c2ccccc2)s1	-78.9
O=C(COc1ccccc1[N+](=O)[O-])Nc1ccc(NC(=O)c2cc3ccccc3o2)cc1	-119
COc1ccc(NC(=O)Nc2ccccc2F)c(C)c1	-98
CCN(CC)c1ccc(/C=C/C(=O)C2C(=O)C=C(C)OC2=O)cc1 (centres undefined)	-240
CN(C)S(=O)(=O)c1cccc(C(=O)Nc2ccc(Cl)cn2)c1	-116
COc1ccc(NC(=O)c2ccccc2C)cc1	-131.9
CC(C)Sc1nnc(Nc2ccccc2)s1	-178
CN(C)S(=O)(=O)c1ccc(C(=O)Nc2nc(-c3cc4ccccc4o3)cs2)cc1	-136.9
C/C(=N\NC(=O)c1ccc(Cl)cc1)c1cccnc1	-91.6
Cc1ccc(-c2noc(CSc3nc(N)cc(N)n3)n2)cc1	-191.2
O=C(Nc1ccc(Cn2cccn2)cc1)c1ccc(COc2ccccc2Br)cc1	-107.4
CC(=O)NNc1ncnc2c1cnn2-c1ccc(C)c(Cl)c1	-69
CCOc1ccc2nc(NC(=O)C3=NNC(=O)CC3)sc2c1	-73
COc1cc(C2C=C(Nc3ccccc3)C(=O)N2c2ccccc2)ccc1O (centres undefined)	-72
O=C(COc1ccc(Br)cc1Cl)NC(=S)Nc1ccccn1	-100
CC(=O)Cn1cnc2sc(-c3ccccc3)cc2c1=O	-175.2
CCCn1c(SCc2nc3ccccc3s2)n[nH]c1=O	-165
Cc1ccc(C(=O)c2cnc3cc4c(cc3c2S(=O)(=O)c2ccccc2)OCCO4)cc1	-132.9
COC(=O)c1sccc1NC(=O)COc1ccc(Cl)cc1Cl	-162
O=[N+]([O-])c1cc(-c2nnc(C34CC5CC(CC(C5)C3)C4)o2)cc([N+](=O)[O-])c1	-97
Cc1[nH]c2ccccc2c1/C=C/C(=O)c1ccccc1	-63.9
CC(C)(C)c1ccc(OCc2ccc(C(=O)Nc3cccnc3)o2)cc1	-169.5
Oc1ccc(/C=C/c2ccc3cccc(O)c3n2)cc1Br	-199.9
SMILES	aSyn 5UTR act
N#Cc1ccccc1NC(=O)c1ccc(-c2ccccc2Cl)o1	-128.3
CCC(=O)Nc1cccc(-c2csc(-c3ccccc3)n2)c1	-121
O=C(Nc1nnc(SCc2ccccc2)s1)c1cccs1	-67
O=[N+]([O-])c1ccccc1-c1nc(-c2ccc(Br)o2)no1	-266
COc1ccc(-c2nc3cc(NC(=S)NC(=O)Cc4ccccc4)ccc3o2)cc1	-143.2
CC(=O)Nc1ccc(NC(=O)CN(c2cccc([N+](=O)[O-])c2)S(C)(=O)=O)cc1	i
COC(=O)c1ccc(NC(=O)Nc2ccc3c(c2)OCO3)cc1	-66
C/C(=N\NC(=O)c1c([N+](=O)[O-])c(C)nn1C)c1ccc(NC(=O)C2CCCC2)cc1	i
O=C(NNC(=S)NC1CCCCC1)c1ccc2c(c1)OCO2	-77.9
O=C(N/N=C/c1ccncc1)c1nc2ccccc2c(=O)[nH]1	-66
C[C@H]1O[C@@H](O[C@H]2[C@@H](O)C[C@H](O[C@H]3[C@@H](O)C[C@H](O[C@H]4CC[C@@]5(C)[C@H](CC[C@@H]6[C@@H]5C[C@@H](O)[C@]5(C)[C@@H](C7=CC(=O)OC7)CC[C@]65O)C4)O[C@@H]3C)O[C@@H]2C)C[C@H](O)[C@@H]1O	i
Oc1ccc(-c2csc(Nc3ncccn3)n2)cc1	-153.7
CC(=O)c1c(C)[nH]c(C(=O)NCCc2ccccc2)c1C	-102
O=C(NCc1nnnn1-c1ccc(F)cc1)c1ccc([N+](=O)[O-])o1	-136
COc1ccc(Sc2nnc(Cc3ccccc3)c3ccccc23)cc1	-73
Cc1ccc2nc(-c3cccc(S(=O)(=O)N(C)C)c3)cn2c1	-171.4
Cc1ccc2c(c1C)NC(=O)CC(c1ccccc1O)=N2	-83
COc1ccc(/C(N)=N/OC(=O)c2ccco2)cc1OC	-142
O=C(COC(=O)c1ccccc1NC(=O)c1ccco1)NCCC1=CCCCC1	-91.9
CN(C)/C=N/c1ncc(C(=O)c2ccc(Cl)cc2)s1	-72
COc1ccc(N(C)C2=NS(=O)(=O)c3ccccc32)cc1	-70.4
CC(C)Oc1cccc(-c2cc(C(=O)N3CCN(c4ncccn4)CC3)c3ccccc3n2)c1	-64
CCC1CCCCN1C(=O)CSc1nnc(-c2cccs2)o1 (centres undefined)	-74
CCn1ccnc1CNC(=O)c1ccc2oc(CCCc3ccccc3)nc2c1	-75
CC(C)(C)c1ccc(OCCCC(=O)Nc2ccc(S(N)(=O)=O)cc2)cc1	-146
SMILES	aSyn 5UTR act
Cc1ccc(CNC(=O)c2ccc3c(=O)c(O)c(-c4ccc(C)cc4)[nH]c3c2)cc1	i
Nc1cc(-c2ccc(Br)cc2)nn1Cc1ccccc1	-196.3
C=C[C@@]1(C)CC(=O)[C@]2(O)[C@@]3(C)[C@@H](O)CCC(C)(C)[C@@H]3[C@H](OC(C)=O)[C@H](O)[C@@]2(C)O1	i
Fc1ccc(-c2nnsc2Sc2ccccn2)cc1	-84.5
Cn1c(=NC(=O)COc2ccccc2)sc2ccccc21	-148
COc1ccccc1Nc1nc(NCCO)nc(N)c1[N+](=O)[O-]	i
O=C(/C=C/c1cccc(O)c1)c1ccc(N2CCOCC2)cc1	-181.9
CCOC(=O)/C(=C/c1ccccc1)NC(=O)c1ccco1	-65
CCOC(=O)COn1c(-c2cccc(Cl)c2)nc2ccc([N+](=O)[O-])cc21	-192
CCc1nnc(NC(=O)c2ncc(Cl)c(Cl)c2Cl)s1	-61.7
COc1cc2ccccc2cc1C(=O)Nc1cccnc1	-139
CN(C)c1ccc(/C=N\NC(=O)c2csnn2)cc1	-146.1
C/C(=N\NC(=O)c1ccccc1F)c1ccc(C#N)cc1	-63.5
O=C(NC1CCCCCC1)C(=S)NCc1ccccc1	-86.0
CC(C)(C)c1ccc(C(=O)Nc2cccnc2)cc1	-91.0
O=C(Nc1ccc2c(c1)OCO2)Nc1ccc(Br)cn1	-157
